Reference: PubChem BioAssay (NCATS)
“And” between values parts separate entries of the source, which are not always exact repeats. Equal values may be shown once. Inconclusive results are not listed. Entries that show only a call come without a potency. The source made the active and inactive calls. Unless noted, the call rests on the fitted dose curve.

Tests used:
[1] = qHTS assay for small molecule antagonists of peroxisome proliferator-activated receptor delta signaling (AID 588535; active means well fitted inhibition curve with a large enough effect in the signal ratio, with a control signal flat, not every such curve was filed as active; the % refers to the signal ratio;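 on max response: cells co-treated with a PPAR-delta agonist as stimulator during compound exposure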); details: HEK293T PPARd-UAS-bla, beta-lactamase FRET ratio, 18 h; 460 nm channel
Procedure, shortened: (§1)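 Titrations were run on PPAR-delta-UAS-bla HEK293T cells in charcoal/dextran-stripped serum, incubated 18 h at 37 C. CCF4 fluorescence (460/530 nm) after 2 h RT; Hill equation yields IC50 and maximal response.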

[2] = target: Peroxisome proliferator-activated receptor delta (Homo sapiens) (UniProt Q03181); assay: as above; details: HEK293T PPARd-UAS-bla, beta-lactamase FRET ratio, 18 h; series mostly up to 76.7 µM
Procedure, shortened: as §1

[3] = target: Peroxisome proliferator-activated receptor gamma (Homo sapiens) (UniProt P37231); assay: qHTS assay for small molecule agonists of peroxisome proliferator-activated receptor gamma signaling (AID 588536; active means well fitted curve in the direction sought with a large enough effect in the signal ratio, with a control signal flat, not every such curve was filed as active; the % refers to the signal ratio); details: HEK293 PPARg-UAS-bla, beta-lactamase ratio, 16 h, percent of rosiglitazone response, DMSO as zero; series mostly up to 76.7 µM
Procedure, shortened: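 Compound treatment: 16 h, 37 C, HEK293 GeneBLAzer cells. Detection: CCF4, 2 h RT. Values: Hill-fit EC50, efficacy as % of 2 uM rosiglitazone.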

[4] = target: Peroxisome proliferator-activated receptor gamma (Homo sapiens) (UniProt P37231); assay: qHTS assay for small molecule antagonists of peroxisome proliferator-activated receptor gamma signaling (AID 588537; active means well fitted inhibition curve with a large enough effect in the signal ratio, with a control signal flat, not every such curve was filed as active; the % refers to the signal ratio;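 further: reporter cells co-stimulated with 50 nM rosiglitazone agonist during compound treatment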); details: HEK293 PPARg-UAS-bla, beta-lactamase ratio, antagonist mode; series mostly up to 76.8 µM
Procedure, shortened: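 Antagonist-mode β-lactamase reporter screen run as a titration series. HEK293 PPARγ-UAS-bla cells are stimulated with rosiglitazone (50 nM final) for 16 h, then CCF4 is read at 460/530 nm. Data are scaled between DMSO and rosiglitazone and fitted to the Hill equation.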

[5] = target: Vitamin D3 receptor (Homo sapiens) (UniProt P11473); assay: qHTS assay for small molecule antagonists of vitamin D receptor signaling (AID 588541); details: HEK293T VDR-UAS-bla, beta-lactamase ratio, antagonist mode; series mostly up to 76.7 µM;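 further: receptor activated by calcitriol during compound treatment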
Procedure, shortened: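 Antagonist-mode beta-lactamase reporter assay: HEK293T VDR-UAS-bla cells were exposed to titrated compound alongside 1-alpha,25-dihydroxyvitamin D3 at 3 nM final for 16 h. Values were normalized to the 50 nM agonist control and DMSO basal, with IC50 and efficacy from Hill equation fits.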

[6] = target: Vitamin D3 receptor (Homo sapiens) (UniProt P11473); assay: qHTS assay for small molecule agonists of vitamin D receptor signaling (AID 588543); details: HEK293T VDR-UAS-bla, beta-lactamase ratio, 16 h; series mostly up to 76.8 µM
Procedure, shortened: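 Agonist-mode beta-lactamase reporter: HEK293T VDR-UAS-bla cells in charcoal-stripped 2% FBS, compound series 16 h 37 C, CCF4 2 h RT. EC50 from Hill fit, scaled against DMSO and 50 nM calcitriol control.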

Sequence of Peroxisome proliferator-activated receptor delta (Homo sapiens) (Q03181 whole entry, looked up): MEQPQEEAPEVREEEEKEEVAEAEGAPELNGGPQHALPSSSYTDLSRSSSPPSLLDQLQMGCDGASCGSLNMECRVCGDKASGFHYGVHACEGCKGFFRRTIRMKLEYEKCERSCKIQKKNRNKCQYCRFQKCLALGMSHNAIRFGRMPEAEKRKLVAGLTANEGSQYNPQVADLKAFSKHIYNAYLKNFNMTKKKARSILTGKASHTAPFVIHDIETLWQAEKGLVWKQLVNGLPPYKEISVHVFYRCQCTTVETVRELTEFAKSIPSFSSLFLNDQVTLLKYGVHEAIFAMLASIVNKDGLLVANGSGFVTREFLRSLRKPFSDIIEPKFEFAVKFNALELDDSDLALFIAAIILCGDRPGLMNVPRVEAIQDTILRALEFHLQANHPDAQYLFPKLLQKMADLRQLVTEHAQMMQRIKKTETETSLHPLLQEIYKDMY
Sequence of Peroxisome proliferator-activated receptor gamma (Homo sapiens) (P37231 whole entry, looked up): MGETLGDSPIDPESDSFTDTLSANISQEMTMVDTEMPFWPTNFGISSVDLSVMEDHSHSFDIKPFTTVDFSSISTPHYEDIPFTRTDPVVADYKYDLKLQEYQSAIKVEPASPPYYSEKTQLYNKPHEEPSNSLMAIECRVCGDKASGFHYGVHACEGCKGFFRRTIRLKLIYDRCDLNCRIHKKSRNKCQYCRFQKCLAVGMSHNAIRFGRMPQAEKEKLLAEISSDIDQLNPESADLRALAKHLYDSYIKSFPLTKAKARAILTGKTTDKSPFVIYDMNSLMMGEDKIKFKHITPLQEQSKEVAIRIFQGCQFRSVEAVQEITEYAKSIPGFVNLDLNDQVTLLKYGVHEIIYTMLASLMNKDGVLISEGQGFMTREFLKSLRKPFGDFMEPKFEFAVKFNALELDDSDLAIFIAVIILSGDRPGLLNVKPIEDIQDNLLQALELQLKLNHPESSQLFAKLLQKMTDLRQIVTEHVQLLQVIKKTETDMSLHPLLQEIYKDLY
Sequence of Vitamin D3 receptor (Homo sapiens) (P11473 whole entry, looked up): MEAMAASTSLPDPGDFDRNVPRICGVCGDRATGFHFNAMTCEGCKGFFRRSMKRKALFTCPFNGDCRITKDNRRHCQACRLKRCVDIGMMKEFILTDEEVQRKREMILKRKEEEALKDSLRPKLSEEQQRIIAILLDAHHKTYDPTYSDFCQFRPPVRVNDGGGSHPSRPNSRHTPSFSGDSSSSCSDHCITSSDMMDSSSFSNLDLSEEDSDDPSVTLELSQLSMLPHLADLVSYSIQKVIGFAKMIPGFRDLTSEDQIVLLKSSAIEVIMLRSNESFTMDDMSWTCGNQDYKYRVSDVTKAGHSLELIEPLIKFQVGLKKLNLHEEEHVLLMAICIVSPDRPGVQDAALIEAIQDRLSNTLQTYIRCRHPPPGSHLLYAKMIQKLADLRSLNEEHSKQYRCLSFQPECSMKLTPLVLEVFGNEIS

Row | Structure (SMILES) | max response [1] | Potency [2] | outcome [3] | outcome [4] | outcome [5] | outcome [6]
1 | O=[N+]([O-])c1cccc(Cl)c1 | 4.21% | inactive | inactive | inactive | inactive | inactive
2 | CCCOCC(C)O (stereo unspecified) | -0.284% | inactive | inactive | inactive | inactive | –
3 | CC(=O)CCc1ccccc1 | – | – | inactive | – | inactive | inactive
4 | O=C(O)CN(CC(=O)O)CC(=O)O | – | – | inactive | inactive | – | –
5 | O=C(O)c1c(Cl)cccc1Cl | – | – | inactive | inactive | – | –
6 | Cc1ccc2c(c1[N+](=O)[O-])C(=O)c1ccccc1C2=O | – | – | inactive | – | inactive | inactive
7 | O=C(O)c1ccccc1Cl | -1.82% | inactive | inactive | – | – | inactive
8 | CC(C)(C)OCC1CO1 (stereo unspecified) | – | – | inactive | – | inactive | inactive
9 | Nc1cc([N+](=O)[O-])ccc1C(=O)O | -33% and 11% | inactive | inactive | inactive | inactive | inactive
10 | Nc1ccccc1S(=O)(=O)O | -23.8% | inactive | inactive | inactive | inactive | inactive
11 | CCC=O | -3.11% | inactive | inactive | – | inactive | inactive
12 | Cc1ccc(C(C)(C)C)cc1 | -8.71% | inactive | inactive | – | inactive | inactive
13 | COc1ccc(N)c(OC)c1 | – | – | inactive | inactive | inactive | inactive
14 | CCCCCCCCN | 13.3% | inactive | inactive | inactive | – | inactive
15 | COC(=O)CS | – | – | – | inactive | inactive | inactive
16 | ClC/C=C/CCl | – | – | inactive | inactive | inactive | inactive
17 | [O-]/[N+](=N\O)c1ccccc1 | – | – | inactive | – | inactive | inactive
18 | Cc1ccccc1Br | – | – | inactive | – | inactive | –

Row | Structure (SMILES) | max response [1] | Potency [2] | outcome [3] | outcome [4] | outcome [5] | outcome [6]
19 | N#CCc1ccccc1[N+](=O)[O-] | 42% | – | inactive | – | inactive | –
20 | Cc1cccc(C(=O)O)c1[N+](=O)[O-] | – | – | inactive | inactive | inactive | inactive
21 | C[C@@H]1CC2(OC3C[C@@]4(C)C5=CC[C@H]6C(C)(C)C(O[C@@H]7OC[C@@H](O)[C@H](O)[C@H]7O)CC[C@@]67C[C@@]57CC[C@]4(C)C31)OC(O)C1(C)OC21 (stereo partly specified) | – | – | – | – | inactive | –
22 | Cc1ccc(Cl)cc1 | -18% | inactive | inactive | – | inactive | inactive
23 | c1ccc(Nc2ccccc2)cc1 | -10.2% and 19.6% | inactive | inactive | inactive | inactive | inactive
24 | CCN(C(=O)N(CC)c1ccccc1)c1ccccc1 | – | – | inactive | – | – | –
25 | O=C(O)c1ccc(Cl)c(Cl)c1 | 20.7% | inactive | inactive | inactive | inactive | –
26 | COC(=O)CC#N | – | – | inactive | inactive | inactive | inactive
27 | CCCCC(CC)CNCC(CC)CCCC (stereo unspecified) | 11.3% | inactive | – | – | inactive | inactive
28 | C=C(C)C(N)=O | – | – | inactive | – | inactive | inactive
29 | CC(=O)OCc1ccco1 | -12.4% | inactive | inactive | – | inactive | inactive
30 | Cc1cccc(C)c1O | -20.4% | inactive | inactive | inactive | inactive | –
31 | CCOc1cccc(N)c1 | -10.6% | inactive | inactive | inactive | inactive | inactive
32 | Cc1cccc2ccccc12 | – | – | inactive | inactive | inactive | –
33 | NCCCCCCN | -19.3% | – | inactive | inactive | inactive | inactive
34 | Cc1cscn1 | -36.6% | inactive | inactive | inactive | inactive | inactive
35 | CCCCCNCCCCC | -18.6% | – | inactive | – | inactive | inactive
